Source: PubChem BioAssay (NCI)
Compounds without any hit were thinned out: in the full panel of roughly 83,000, 20% have a hit.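 In brief: 96-well plates, 48 h treatment, single concentration, percent growth endpoint.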 Activity calls are given as the source filed them. Rule for the calls: active = growth percent below 10; inactive = the rest.

Key:
Experiment in all cases: NCI-60 one-dose screen, 48 h (100 = growth as untreated, 0 = no growth, -100 = all killed)
Details in all cases: 10 µM unless noted
DU-145 prostate = system: DU-145 prostate
K-562 leukemia = system: K-562 leukemia
MALME-3M melanoma = system: MALME-3M melanoma
MDA-MB-231 breast = system: MDA-MB-231 breast
RXF 393 renal = system: RXF 393 renal
SF-268 CNS = system: SF-268 CNS
SF-295 CNS = system: SF-295 CNS
SF-539 CNS = system: SF-539 CNS
UACC-257 melanoma = system: UACC-257 melanoma
M14 melanoma = system: M14 melanoma

Measured: growth

COc1ccc(C(=O)/C=C/c2ccc(C)cc2)cc1S(N)(=O)=O
active: K-562 leukemia 3.04%
inactive: DU-145 prostate 47.3% | MALME-3M melanoma 96.9% | MDA-MB-231 breast 58.9% | RXF 393 renal 74.4% | SF-268 CNS 72.4% | SF-295 CNS 91.3% | SF-539 CNS 25% | UACC-257 melanoma 83.2% | M14 melanoma 71.1%

O=C1c2c(c3c4cc(F)ccc4oc3c3[nH]c4ccccc4c23)C(=O)N1O
active: SF-539 CNS 2.46%
inactive: DU-145 prostate 31.8% | K-562 leukemia 26.1% | MALME-3M melanoma 28% | MDA-MB-231 breast 57.6% | RXF 393 renal 39.9% | SF-268 CNS 38.7% | SF-295 CNS 55.7% | UACC-257 melanoma 75.9% | M14 melanoma 28.6%

CCN(CC)CCN1C(=O)c2c(c(C)c3c(oc4cc(OC)ccc43)c2C)C1=O
inactive: DU-145 prostate 75.1% | MALME-3M melanoma 102% | MDA-MB-231 breast 58.4% | RXF 393 renal 73.1% | SF-268 CNS 89.6% | SF-295 CNS 89.4% | SF-539 CNS 70.6% | UACC-257 melanoma 127% | M14 melanoma 98.9%
active: K-562 leukemia -29.2%

CN1CCN(c2ccc(Nc3ncc4[nH]c(=O)n(Cc5ccccc5N)c4n3)cc2)CC1
inactive: DU-145 prostate 103% | K-562 leukemia 69.8% | MALME-3M melanoma 83.9% | MDA-MB-231 breast 83.8% | RXF 393 renal 83.8% | SF-268 CNS 72.8% | SF-295 CNS 98.2% | SF-539 CNS 80.9% | UACC-257 melanoma 112% | M14 melanoma 95.9%

Cc1ccc2nc(/C=C/c3ccc(N(C)C)cc3)cc(C)c2c1
active: SF-539 CNS 9.33%
inactive: DU-145 prostate 47.2% | K-562 leukemia 19.8% | MALME-3M melanoma 39.8% | MDA-MB-231 breast 38.4% | RXF 393 renal 29.4% | SF-268 CNS 37.3% | SF-295 CNS 12.5% | UACC-257 melanoma 62.1% | M14 melanoma 13.2%

O=C(/C=C/c1ccco1)Nc1ncc(Cc2ccc(F)cc2)s1
active: SF-539 CNS -21.3%
inactive: DU-145 prostate 19% | K-562 leukemia 10.8% | MALME-3M melanoma 59% | MDA-MB-231 breast 45.5% | RXF 393 renal 12.7% | SF-268 CNS 54.9% | SF-295 CNS 11.7% | UACC-257 melanoma 45.2% | M14 melanoma 16.7%

O=C1NCCN1/N=C/c1c(Cl)n(Cc2ccc(Cl)cc2)c2ccccc12
inactive: DU-145 prostate 89.4% | K-562 leukemia 65.2% | MALME-3M melanoma 150% | MDA-MB-231 breast 73.9% | RXF 393 renal 69.4% | SF-268 CNS 104% | SF-295 CNS 74.2% | SF-539 CNS 87.2% | UACC-257 melanoma 64.6% | M14 melanoma 114%

COc1ccc(S(=O)(=O)Oc2ccc(-c3sc4cc(OS(=O)(=O)c5ccc(OC)cc5)ccc4c3C(=O)c3ccc(OCCN4CCCCC4)cc3)cc2)cc1
inactive: DU-145 prostate 107% | K-562 leukemia 103% | MALME-3M melanoma 92.3% | MDA-MB-231 breast 108% | RXF 393 renal 110% | SF-268 CNS 102% | SF-295 CNS 93.2% | SF-539 CNS 95.2% | UACC-257 melanoma 93% | M14 melanoma 105%

CCOC(=O)/C(=C/c1ccc([N+](=O)[O-])cc1)C(=O)c1ccccc1
inactive: DU-145 prostate 65.3% | MALME-3M melanoma 32.4% | MDA-MB-231 breast 20.1% | SF-268 CNS 24.5% | SF-295 CNS 81.6% | UACC-257 melanoma 45.4% | M14 melanoma 32.4%
active: K-562 leukemia 4.82% | RXF 393 renal -11.1% | SF-539 CNS -24.9%

CC1(C)C2=C(C(=O)N1Cc1ccccc1)C(c1ccco1)N(C(=O)C1CCC1)CCN2 (stereo not given)
inactive: DU-145 prostate 110% | K-562 leukemia 110% | MALME-3M melanoma 105% | MDA-MB-231 breast 95.5% | RXF 393 renal 136% | SF-268 CNS 96.5% | SF-295 CNS 108% | SF-539 CNS 101% | UACC-257 melanoma 95.6% | M14 melanoma 103%

CCOC(=O)CC1CSC(N/N=C(/C)c2cccc(C(F)(F)F)c2)=N1 (stereo not given)
inactive: DU-145 prostate 102% | K-562 leukemia 80.6% | MALME-3M melanoma 95.3% | MDA-MB-231 breast 94.4% | RXF 393 renal 109% | SF-268 CNS 100% | SF-295 CNS 93.5% | SF-539 CNS 103% | UACC-257 melanoma 87.9% | M14 melanoma 101%

COc1ccc(C2=C/C(=C\c3ccccc3O)C(=O)N2Cc2ccccc2)cc1
inactive: DU-145 prostate 96.2% | K-562 leukemia 51.1% | MALME-3M melanoma 63.4% | MDA-MB-231 breast 93.7% | RXF 393 renal 76.2% | SF-268 CNS 86.5% | SF-295 CNS 94% | SF-539 CNS 101% | UACC-257 melanoma 71.7% | M14 melanoma 50.5%

C=C(C)Cn1c(SCC(=O)c2cccs2)nc2sc3c(c2c1=O)CCCC3
inactive: DU-145 prostate 50.9% | K-562 leukemia 41% | MALME-3M melanoma 71.5% | MDA-MB-231 breast 65.5% | RXF 393 renal 52.2% | SF-268 CNS 42.2% | SF-295 CNS 42.2% | SF-539 CNS 39.3% | UACC-257 melanoma 81.5% | M14 melanoma 77.6%

COC(CCP(=O)(c1ccccc1)c1ccccc1)(C(=O)c1ccccc1)c1ccccc1 (stereo not given)
inactive: DU-145 prostate 111% | MALME-3M melanoma 96.3% | MDA-MB-231 breast 73.6% | RXF 393 renal 76.2% | SF-268 CNS 86.1% | SF-295 CNS 32.1% | SF-539 CNS 87.2% | UACC-257 melanoma 64.3% | M14 melanoma 63%
active: K-562 leukemia 9.03%

CN(C)CC1C(=O)O[C@H]2[C@H]1CC/C(COC(=O)NCc1ccc(Cn3c(=O)sn(CCCI)c3=O)cc1)=C\CC[C@@]1(C)O[C@@H]21 (stereo not given in full)
active: DU-145 prostate -69.8% | K-562 leukemia -0.241% | MALME-3M melanoma -75.6% | RXF 393 renal -87% | UACC-257 melanoma -39.8% | M14 melanoma -56.7%
inactive: MDA-MB-231 breast 60.4% | SF-268 CNS 57.7% | SF-295 CNS 96.8% | SF-539 CNS 24.4%

O=C1C=CC2(O)OC(c3ccccc3)CC(=O)C2=C1O (stereo not given)
inactive: DU-145 prostate 15.7% | K-562 leukemia 72.6% | MALME-3M melanoma 95.7% | MDA-MB-231 breast 73.2% | RXF 393 renal 94% | SF-268 CNS 40.4% | SF-295 CNS 107% | SF-539 CNS 86.1% | UACC-257 melanoma 87.9% | M14 melanoma 90.3%

CC(C)C(=O)Nc1ncc(C(=O)NCCN(Cc2ccccc2)C(=O)c2ccc(S(=O)(=O)Nc3ccccc3)cc2)s1
inactive: DU-145 prostate 109% | K-562 leukemia 98.4% | MALME-3M melanoma 111% | MDA-MB-231 breast 96.5% | RXF 393 renal 95% | SF-268 CNS 89.5% | SF-295 CNS 100% | SF-539 CNS 89.3% | UACC-257 melanoma 105% | M14 melanoma 101%

N#C/C(Sc1nc2sc3c(c2c(=O)n1Cc1ccccc1)CCCC3)=C1/SC=C(c2ccc(Cl)cc2)N1c1ccccc1
inactive: DU-145 prostate 119% | K-562 leukemia 82.5% | MALME-3M melanoma 89.8% | MDA-MB-231 breast 86.4% | RXF 393 renal 90.9% | SF-268 CNS 78% | SF-295 CNS 88.9% | SF-539 CNS 72.3% | UACC-257 melanoma 108% | M14 melanoma 90.5%

C/C=C(/C)C(=O)O[C@@H]1CC(C)(C)CC2C34OC(=O)[C@@]21CC[C@@]3(C)[C@]1(C)CCC2C(C)(C)C(=O)CC[C@]2(C)C1C[C@@H]4O (stereo not given in full)
inactive: DU-145 prostate 77.9% | K-562 leukemia 28.8% | MALME-3M melanoma 85% | MDA-MB-231 breast 58.4% | RXF 393 renal 76% | SF-268 CNS 73.4% | SF-295 CNS 78.4% | SF-539 CNS 52.1% | UACC-257 melanoma 64.6% | M14 melanoma 52.4%

Oc1cccc(-c2nc(-c3n[nH]c(=S)n3-c3ccccc3)cc3c2[nH]c2ccccc23)c1
active: RXF 393 renal -15.7% | SF-295 CNS 3.87% | SF-539 CNS -15.2%
inactive: DU-145 prostate 27.7% | K-562 leukemia 11.1% | MALME-3M melanoma 44.4% | MDA-MB-231 breast 45.7% | SF-268 CNS 28.6% | UACC-257 melanoma 66.7% | M14 melanoma 24.6%

COc1ccc(C(=O)/C=C/c2ccc(Cl)cc2)cc1S(N)(=O)=O
inactive: DU-145 prostate 90.8% | MALME-3M melanoma 90.1% | MDA-MB-231 breast 65.8% | RXF 393 renal 97.4% | SF-268 CNS 91.7% | SF-295 CNS 98.3% | SF-539 CNS 17.7% | UACC-257 melanoma 87.1%
active: K-562 leukemia 3.05% | M14 melanoma -57.3%
